From PubChem BioAssay (NCI)
This is part of a sample that, as a whole, favours compounds with a hit. Of some 83,000 tested, about 20% had one in any assay.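 Cells were grown in 96-well plates and exposed to the test compound at a single concentration for 48 hours; results are reported as percent growth, with values below 10 considered active.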 A number with no mark means an inactive call. Calls of active or inactive are those of the source.

Legend:
Assay in all cases: NCI-60 one-dose screen, 48 h (100 = growth as untreated, 0 = no growth, -100 = all killed)
Conditions in all cases: 10 µM unless noted
[1] = system: SR leukemia
[2] = system: RPMI-8226 leukemia
[3] = system: OVCAR-8 ovarian
[4] = system: OVCAR-5 ovarian
[5] = system: OVCAR-4 ovarian
[6] = system: SK-OV-3 ovarian
[7] = system: IGROV1 ovarian
[8] = system: OVCAR-3 ovarian
[9] = system: HS 578T breast
[10] = system: NCI/ADR-RES ovarian
[11] = system: T-47D breast
[12] = system: BT-549 breast
[13] = system: MDA-MB-435 melanoma
[14] = system: SW-620 colon
[15] = system: MCF7 breast
[16] = system: HCT-116 colon
[17] = system: KM12 colon
[18] = system: HCC-2998 colon

Compound | growth [1] | growth [2] | growth [3] | growth [4] [%] | growth [5] [%] | growth [6] [%] | growth [7] | growth [8] | growth [9] | growth [10] | growth [11] | growth [12] | growth [13] | growth [14] | growth [15] | growth [16] | growth [17] [%] | growth [18] [%]
COc1ccccc1C(OC(C)=O)OC(C)=O | 88.7% | 101% | 112% | 112 | 111 | 104 | 112% | 106% | 106% | 100% | 95.3% | 102% | 104% | 108% | 90.9% | 95.7% | 105 | 
COc1ccc(-n2c(-c3ccc(NC(=O)CCCl)cc3)nnc2-c2cc(OC)c(OC)c(OC)c2)cc1 | 6.09% (active) | 31% | 49.2% | 79.7 | 54.1 | 45.2 | 42.4% | 4.58% (active) | 56% | 55.9% | 25.3% | 66.6% | 54.9% | 54.5% | 23.2% | 35.7% | 15.4 | 43.2
CCOC(=O)CSc1nnc(-c2cc3c([nH]c4ccccc43)c(-c3cccc(O)c3)n2)n1-c1ccc(C)cc1 | 13.7% | 76.1% | 16.7% | 96.4 | 72.6 | 105 | 28.3% | 31.1% | 58.7% | 89.9% | -5.32% (active) | 101% | 16.4% |  | 35.3% | 50% | 76.3 | 83.7
O=C(NOC1OC(CO)C(O)C(O)C1O)Nc1ccccc1 (configuration not stated) | 75.2% | 87.3% | 103% | 100 | 105 | 95.7 | 111% | 105% | 103% | 109% | 78.7% | 110% | 102% | 106% | 87.9% | 105% | 105 | 
Nc1n[nH]c2cccc(C#Cc3cccc(NC(=O)c4cccc(C(F)(F)F)c4)c3)c12 | 27.2% | 29.3% | 47.2% | 31.3 | 44.1 | 46.3 | -7.33% (active) | 49.2% | -0.652% (active) | 43.2% | 25.3% | 46.2% | 30.1% | 46.1% | 39.9% | 9.05% (active) | 38.5 | 26.2
O=S(=O)(CCN1CCOCC1)Nc1cncc(-c2ccc3ncnc(Nc4ccc(F)c(Cl)c4)c3c2)c1 | 90% | 82.4% | 72.8% | 69.3 | 82.2 | 33.5 | 10.8% | 50.6% | 37% | 87.3% | -17.9% (active) | 49.7% |  | 90.2% | 47.3% | 56.1% | 95.9 | 74.4
Nc1nc(-c2cc3c(cc2Cl)NC(=O)/C3=C/c2ccc(Cl)cc2)cs1 | 13.8% | 31.9% | 50.8% | 92 | 48.6 | 71.8 | 34.9% | 32.8% | 48.1% | 74.5% | 18.1% | 26.3% | 1.64% (active) |  | 16.8% | 24.2% | 36 | 73.3
CCOC(=O)C1=C(N)Oc2cc(OC)ccc2C1c1ccc(F)c(F)c1 (configuration not stated) | 12.7% | 6.63% (active) | 36% | 56.9 | 69.4 | 22.8 | 54.1% | 17.7% | 28.4% | 25.5% | 36.4% | 50.2% |  | 21.1% | 16.6% | 31.8% | 27 | 54.5
Cc1ccc(/C=C2/C(=O)Nc3cc(Cl)c(-c4csc(N)n4)cc32)cc1 | 23.9% | 50% | 82.6% | 102 | 68.7 | 77.7 | 59.7% | 59.8% | 63.7% | 82.9% | 34.9% |  | -9.13% (active) | 58.6% | 35.8% | 66% | 44.5 | 91.4
C#C[C@@]1(O)[C@@H](CO)O[C@@H](n2cc(Br)c3c(Cl)ccnc32)[C@@H]1O | 22.4% | 0.227% (active) | -42.5% (active) | 40.8 | 26.9 | 42.1 | 61% | -9.54% (active) | 40.9% | 0.838% (active) | -17.8% (active) | 22.6% |  | 14.5% | 1.48% (active) | 23.1% | 65 | 37
Cc1ccc2nc(-c3ccc(-n4on4-c4ccc(/C=C/c5ccc(-n6on6-c6ccc(-c7nc8ccc(C)cc8s7)cc6)cc5S(=O)(=O)O)c(S(=O)(=O)O)c4)cc3)sc2c1 | 113% | 102% | 116% | 105 | 118 | 113 | 101% | 107% | 116% | 109% | 95.5% | 114% | 110% |  | 110% | 103% | 103 | 107
COc1ccc(/C=C2/C(=O)Nc3cc(Cl)c(-c4csc(N)n4)cc32)cc1 | 18.4% | 39.3% | 61.8% | 85 | 70.1 | 48.5 | 56.1% | 17% | 45.7% | 32.2% | 23.5% | 33.4% | -14.4% (active) |  | 25% | 36.2% | 25.7 | 
O=c1cc(Cl)[nH]c(=O)[nH]1 | 111% | 98.6% | 104% | 105 | 109 | 85.2 | 109% | 109% | 103% | 105% | 95.1% |  | 111% | 106% | 92.5% | 101% | 105 | 93.5
N#CC1=C(N)Oc2c(ccc3ccccc23)C1c1cc(=O)oc2ccc(Cl)cc12 (configuration not stated) | 22.9% | 30.7% | 27.7% | 51.6 | 65.8 | 16.9 | 39.8% | -9.67% (active) | 47.5% | 12.2% | 47.7% | 49% | -43.2% (active) |  | 19.7% | 12.7% | 21.5 | 36.6
CCc1c(C)c2cc(-n3c(-c4ccc(OC)cc4)csc3=N)c(O)c(C)c2oc1=O | 3.54% (active) | -9.39% (active) | 17.9% | 44 | 12.3 | 43.8 | 25.1% | 9% (active) | 24.5% | 11.4% | -0.0975% (active) | 5.21% (active) |  | 22.9% | 9.39% (active) | 8.8% (active) | 12.7 | 36.2
COc1ccc(-c2nnc(SCC(=O)N3CCN(c4cc5c(cc4F)c(=O)c(C(=O)O)cn5C4CC4)CC3)o2)cc1OC | 90.6% | 90.1% | 96.9% | 96.2 | 103 | 84.2 | 97.1% | 111% | 101% | 98.1% | 70.7% | 69.1% |  | 96.2% | 83.6% | 55.3% | 99.4 | 108
C=C1C(=O)O[C@H]2[C@H]1CC/C(COC(=O)c1ccc(Cl)nc1)=C\CC[C@@]1(C)O[C@@H]21 | -13.2% (active) | -30% (active) | -8.23% (active) | 27.2 | 27.9 | 99.3 | 13.1% | -42.1% (active) | 61.2% | 42.1% | -31.1% (active) | 10.3% |  | -45.2% (active) | 7.96% (active) | -80.6% (active) | 82.8 | 95.5
Cc1cc(SCc2ccc(Cl)cc2Cl)nc(SCc2ccc(Cl)cc2Cl)n1 | 105% | 103% | 104% | 97.8 | 88.2 | 116 | 99.5% | 102% | 102% | 99.4% | 114% | 106% |  | 101% | 92.8% | 95.9% | 97.4 | 100
